Assay [1] is described as follows: qHTS assay to test for compound auto fluorescence at 535 nm (green) in HEK293 cells (AID 720680). Background: qHTS replaces the single test concentration by a dilution series.
Assay [2] is described as follows: qHTS assay to test for compound auto fluorescence at 460 nm (blue) in HEK293 cell free culture (AID 720681). Put shortly: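 Compounds were added to cell-free DMEM with 10% FBS and fluorescence read directly. The blue channel used 405 nm excitation and 460 nm emission, with triamterene as the reference fluorophore.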
Assay [3] in a line: qHTS assay to test for compound auto fluorescence at 535 nm (green) in HEK293 cell free culture (AID 720682). Put shortly: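 Read-out: 485/535 nm fluorescence intensity, calibrated against fluorescein. Medium only (DMEM + 10% FBS, no cells); test compound or DMSO vehicle added by pintool before plate reading.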
The nature of assay [4]: qHTS assay to test for compound auto fluorescence at 590 nm (red) in HEK293 cell free culture (AID 720683). The method, boiled down:
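Cell-free wells of DMEM with 10% FBS received compound, and intrinsic fluorescence was read at excitation/emission 540/590 nm. Values expressed as equivalence to Rose Bengal sodium.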

A short description of assay [5]: qHTS assay to test for compound auto fluorescence at 590 nm (red) in HepG2 cell free culture (AID 720684). Put shortly:
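Compounds are added to culture medium (MEM, 10% FBS) lacking cells, then fluorescence is read at excitation 540 nm, emission 590 nm, with Rose Bengal sodium as the equivalency standard.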

Assay [6] is described as follows: qHTS assay to test for compound auto fluorescence at 460 nm (blue) in HepG2 cell free culture (AID 720685). The method, boiled down:
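Compound (23 nL) or DMSO pinned into cell-free MEM with 10% FBS; blue fluorescence read at 405/460 nm excitation/emission, expressed as auto-fluorescence equivalency to triamterene.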

A short description of assay [7]: qHTS assay to test for compound auto fluorescence at 535 nm (green) in HepG2 cell free culture (AID 720686).
Assay [8] is described as follows: qHTS assay to test for compound auto fluorescence at 460 nm (blue) in HepG2 cells (AID 720687). Put shortly:
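HepG2 cells in MEM with 10% FBS, attached overnight at 37 C, were exposed to compound or DMSO for 1 hr at 37 C, 5% CO2. Blue fluorescence was read at 405/460 nm, with triamterene as reference fluorophore.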

Assay [9] is described as follows: qHTS assay to identify small molecule antagonists of the glucocorticoid receptor (GR) signaling pathway - cell viability counter screen (AID 720693). Note: nearly all actives have a fitted effect of over 55% in size.
Assay [10] in a line: qHTS assay for identifying genotoxic compounds that show differential cytotoxicity against isogenic chicken DT40 cell lines with known DNA damage response pathways - Rev3 mutant cell line (AID 743014). Note: nearly all actives have a fitted effect of over 55% in size. Note: potency is the fitted concentration of half-maximal effect.
A short description of assay [11]: qHTS assay for identifying genotoxic compounds that show differential cytotoxicity against isogenic chicken DT40 cell lines with known DNA damage response pathways - Rad54/Ku70 mutant cell line (AID 743015). Note: nearly all actives have a fitted effect of over 60% in size. Note: potency is the fitted concentration of half-maximal effect.
Assay [12] is described as follows: qHTS assay to identify small molecule antagonists of the androgen receptor (AR) signaling pathway - cell viability counter screen (AID 743033; note: nearly all actives have a fitted effect of over 45% in size).
The nature of assay [13]: qHTS assay to identify small molecule antagonists of the androgen receptor (AR) signaling pathway using the MDA cell line - cell viability counter screen (AID 743041; note: nearly all actives have a fitted effect of over 45% in size). The method, boiled down: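 Same-well cytotoxicity was assessed by CellTiter-Fluor in MDA-kb2 AR-luc cells after 16 h of compound treatment under R1881 agonism.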
Assay [14] is described as follows: qHTS assay for identifying genotoxic compounds that show differential cytotoxicity against isogenic chicken DT40 cell lines with known DNA damage response pathways - wild type cell line (AID 743012). Note: nearly all actives have a fitted effect of over 60% in size. Note: potency is the fitted concentration of half-maximal effect. Put shortly: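 Cells (DT40 wild type, 300/well) are treated with DMSO-dissolved compounds after a ~0.5 h pre-incubation and kept 40 h at 37 C/5% CO2. Viability is then measured by CellTiter-Glo luminescence following 30 min at room temperature.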

The target of assay [15] is Androgen receptor (Homo sapiens) (UniProt P10275). Briefly: qHTS assay to identify small molecule agonists of the androgen receptor (AR) signaling pathway using the MDA cell line (AID 743040; note: nearly all actives have a fitted effect of over 20% in size). Put shortly:
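Human breast carcinoma MDA-kb2 reporter cells (MMTV-luc, AR/GR elements) were treated for 16 h at 37C in 0% CO2 following a 5 h settling period. Signal was quantified by ONE-Glo luminescence.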

Assay [16] shares this target. Description: qHTS assay to identify small molecule agonists of the androgen receptor (AR) signaling pathway (AID 743036; active = well fitted activation curve with a large enough effect in the signal ratio in the repeat runs, with a control signal flat, not every such curve was filed as active; the % refers to the signal ratio). Put shortly: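 HEK293 cells stably carrying a UAS-driven beta-lactamase reporter (GeneBLAzer AR-UAS-bla-GripTite) were plated at 2,000 cells/well, rested 4 h at 37C, then exposed to compounds in DMSO for 16 h. LiveBLAzer B/G FRET substrate was added for 2 h at room temperature; fluorescence read.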

Results filed as inconclusive are left out. Calls of active or inactive are those of the source. Unless noted, calls come from the whole dose curve; as a rule, active = well fitted curve in the direction sought with a large enough effect in the repeat runs; inconclusive = weak or mixed curves; inactive = no such curve, though single readings can be large; an effect the other way counts as inactive or inconclusive.

Chain of Androgen receptor (Homo sapiens) (P10275 whole entry, looked up): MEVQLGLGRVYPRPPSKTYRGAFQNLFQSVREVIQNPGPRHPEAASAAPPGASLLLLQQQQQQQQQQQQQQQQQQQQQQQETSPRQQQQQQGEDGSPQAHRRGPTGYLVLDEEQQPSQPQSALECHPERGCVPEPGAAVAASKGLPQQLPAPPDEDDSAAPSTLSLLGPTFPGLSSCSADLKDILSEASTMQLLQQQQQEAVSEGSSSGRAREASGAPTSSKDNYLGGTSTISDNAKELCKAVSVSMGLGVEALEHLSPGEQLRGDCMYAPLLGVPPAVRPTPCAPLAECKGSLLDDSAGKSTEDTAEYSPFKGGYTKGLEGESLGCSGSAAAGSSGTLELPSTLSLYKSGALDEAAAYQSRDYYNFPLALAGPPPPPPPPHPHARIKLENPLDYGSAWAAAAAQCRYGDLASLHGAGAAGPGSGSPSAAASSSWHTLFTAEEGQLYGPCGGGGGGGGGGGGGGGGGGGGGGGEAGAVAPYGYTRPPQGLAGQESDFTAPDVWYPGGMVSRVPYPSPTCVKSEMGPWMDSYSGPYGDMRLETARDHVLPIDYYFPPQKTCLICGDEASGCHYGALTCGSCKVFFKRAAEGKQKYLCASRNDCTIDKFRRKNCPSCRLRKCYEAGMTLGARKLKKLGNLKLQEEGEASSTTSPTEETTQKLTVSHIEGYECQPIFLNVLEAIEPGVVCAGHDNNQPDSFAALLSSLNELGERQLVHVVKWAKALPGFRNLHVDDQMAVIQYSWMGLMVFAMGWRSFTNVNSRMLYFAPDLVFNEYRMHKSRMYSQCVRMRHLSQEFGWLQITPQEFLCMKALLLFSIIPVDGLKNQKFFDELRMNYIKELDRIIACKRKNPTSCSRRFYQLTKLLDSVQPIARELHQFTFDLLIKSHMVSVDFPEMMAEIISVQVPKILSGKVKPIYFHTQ

Turning to `CC1(C)[C@@H]2CC[C@@]1(C)[C@H](OC(=O)CSC#N)C2`, the Potency result in assay [1], in [2], in assay [3], in assay [4], in [5] and in assay [7] was “inactive” throughout. For the same molecule, the Potency entry in assay [9], in assay [10], in [11], in assay [12] and in [13] was “inactive” each time. The call in assay [6] and in assay [8] was inactive.

Take `CN1CCc2c(c3ccccc3n2Cc2ccccc2)C1`: the Potency entry in [1], in assay [2], in assay [3], in assay [4], in [5] and in assay [7] was “inactive” each time. The Potency entry in assay [9], in assay [10], in [12] and in assay [13] was “inactive” each time. Moreover, the molecule was classed as inactive in [6] and in assay [8].

Turning to `C=C(NC(=O)C(=C)NC(=O)c1csc(C2=N[C@@H]3c4csc(n4)[C@H]4NC(=O)c5csc(n5)[C@H]([C@](C)(O)[C@@H](C)O)NC(=O)[C@H]5CSC(=N5)C(=CC)NC(=O)C([C@@H](C)O)NC(=O)c5csc(n5)[C@]3(CC2)NC(=O)[C@H](C)NC(=O)C(=C)NC(=O)[C@H](C)NC(=O)C([C@@H](C)CC)NC2C=Cc3c([C@H](C)O)cc(nc3C2O)C(=O)O[C@@H]4C)n1)C(N)=O` (stereo partly drawn), the Potency result in [1], in assay [2], in [3], in [4], in assay [5] and in assay [7] was “inactive” in each case. Moreover, the Potency entry in assay [9] and in [15] was “inactive” in each case. The outcome in [6] and in assay [8] was inactive. Also, the Potency in assay [14] is 2.54 µM (active); in [11], 4.03 µM (active).

Take `C=C1C(=C/C=C2\CCC[C@]3(C)[C@@H]([C@H](C)/C=C/[C@H](C)C(C)C)CC[C@@H]23)C[C@@H](O)C[C@@H]1O`: the Potency result in assay [1], in assay [2], in assay [3], in assay [4], in assay [5] and in [7] was “inactive” in each case. Besides, the Potency result in assay [16], in assay [15] and in assay [13] was “inactive” throughout. The result in [6] and in assay [8] was inactive. Also, the Potency is 13.3 µM (active) in assay [14], 21.1 µM (active) in [10] and 16.8 µM (active) in assay [11].

For `COC(=O)CCC[N+](C)(C)C`, the Potency result in assay [1], in assay [2], in [3], in [4], in assay [5] and in [7] was “inactive” each time. Further, the Potency result in [9], in assay [14], in assay [11], in assay [12] and in assay [13] was “inactive” in each case. Further, the result in [6] and in assay [8] was inactive.

With `CC(C)Cc1ccc([C@@H](C)C(=O)NS(C)(=O)=O)cc1`, the Potency result in assay [1], in [2], in [3], in [4], in assay [5] and in assay [7] was “inactive” in each case. The Potency result in [12] and in assay [13] was “inactive” throughout. Further, the result in assay [6] and in [8] was inactive.

Regarding `CCC[C@@H]1C[C@@H](C(=O)N[C@@H]([C@H]2O[C@H](SC)[C@H](O)[C@@H](O)[C@H]2O)[C@H](C)Cl)N(C)C1`, the Potency entry in assay [1], in assay [2], in assay [3], in assay [4], in assay [5] and in assay [7] was “inactive” throughout. The Potency result in assay [9], in [12] and in assay [13] was “inactive” each time. Besides, the molecule was called inactive in assay [6] and in assay [8].

With `CCN(CC)CCOc1ccc2nc(N(C)C)sc2c1`, the Potency entry in [1], in assay [2], in assay [3], in assay [4], in [5] and in assay [7] was “inactive” throughout. The Potency result in [9], in [12] and in [13] was “inactive” each time. Also, the molecule was classed as inactive in assay [6] and in assay [8]. Moreover, the Potency in assay [10] was 1.68 µM (active); in assay [11], 2.11 µM (active).
